Assay [1] has as its system Zika virus NS2B-NS3 protease (unlinked complex). The assay can be described thus: Primary screen GU Rhodamine qHTS for Zika virus inhibitors: Unlinked NS2B-NS3 protease assay (AID 1347159). Also: nearly all actives have a fitted effect of over 60% in size. The method in brief:
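Noncovalent NS2B hydrophilic domain/NS3 protease complex (25 nM final) in 10 mM Tris-HCl pH 8.0, 0.01% Tween 20, preincubated 15 min with compounds (up to 114 microM), then 1.5 microM Rhodamine110 substrate. Fluorescence change over 15 min fitted to 4-parameter Hill.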

Assay [2] concerns Zika virus NS2B-NS3 protease (linked construct). In words: Primary screen NINDS Rhodamine qHTS for Zika virus inhibitors (AID 1347160). Also: nearly all actives have a fitted effect of over 55% in size. The method in brief: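 Purified NS2B-NS3 protease with the NS2B hydrophilic domain joined by a flexible linker (25 nM) in 10 mM Tris-HCl pH 8.0, 0.01% Tween 20, preincubated 15 min at RT with compound; Rhodamine110 peptide substrate 1.5 µM; fluorescence change over 15 min; 4-parameter Hill fit.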
In general terms: qHTS replaces the single test concentration by a dilution series.

Inconclusive results are not listed. A number with no mark means an inactive call. Active and inactive are the calls of the source. Calls follow the shape of the dose curve; as a rule, active = well fitted inhibition curve with a large enough effect; inconclusive = small, poorly fitted or top-dose-only effect; inactive = no such curve, though single readings can be large or run the other way.
% is scaled to controls: 0 for no effect and ±100 for the full control effect.

Turning to `CC(C)[C@H]1CCC(CO)=C[C@@H]1/C=C(\CO)C(=O)O`, the Potency result in assay [1] and in assay [2] was “inactive” throughout.

With `NC(=O)c1ccc(OCC2NC(=O)C3CCCN3C2=O)cc1` (stereo not given), the Potency entry in assay [1] and in assay [2] was “inactive” each time.

For `O=c1ccn([C@@H]2O[C@H](CO)[C@@H](O)[C@H]2O)c(=O)[nH]1`, the Potency entry in assay [1] and in assay [2] was “inactive” in each case.

As for `CC(=O)O[C@@H]1[C@@H](OC(=O)/C=C/c2ccccc2)[C@H](C)O[C@@H](O[C@H]2[C@@H]3C=CO[C@@H](O[C@@H]4O[C@H](CO)[C@@H](O)[C@H](O)[C@H]4O)[C@@H]3[C@@]3(CO)O[C@@H]23)[C@@H]1OC(C)=O`, the Potency entry in assay [1] and in assay [2] was “inactive” in each case.

With `CC(C#N)C(C)O[C@@H]1O[C@H](CO)[C@@H](O)[C@H](O)[C@H]1O` (stereo not given in full), the Potency result in assay [1] and in assay [2] was “inactive” in each case.

In the case of `COc1ccc(C(OC2OC(CO)C(O)C(O)C2O)C(C)O)cc1` (stereo not given), the Potency result in assay [1] and in assay [2] was “inactive” throughout.

Take `CC(=O)OC1C(O)CC(O[C@@H]2O[C@H](CO)[C@@H](O)[C@H](O)[C@H]2O)C2CCC3C(=O)OC(c4ccoc4)CC3(C)C21` (stereo not given in full): the Potency result in assay [1] and in assay [2] was “inactive” throughout.

For the molecule `CON(C)C(=O)N1N=C(c2cc(F)ccc2F)S[C@@]1(CCCN)c1ccccc1`, the Potency result in assay [1] and in assay [2] was “inactive” each time.

With `CCOc1ccc(C(Nc2ccccn2)c2ccc3ccc(C)nc3c2O)cc1C` (stereo not given), the Potency result in assay [1] and in assay [2] was “inactive” each time.

As to `CC(=O)N1CCN(NC(=O)c2ccc(F)cc2)CC1`, the Potency entry in assay [1] and in assay [2] was “inactive” each time.

For the molecule `CCC(=O)N[C@@H]1Cc2ccccc2[C@H](c2ccccc2)C1`, the Potency result in assay [1] and in assay [2] was “inactive” throughout.

Take `OCCc1ccc(O[C@@H]2O[C@H](CO)[C@@H](O)[C@H](O)[C@H]2O)c(O)c1`: the Potency entry in assay [1] and in assay [2] was “inactive” each time.

Regarding `CCS(=O)(=O)N1CCC([C@@H](C)n2c(C)c(C(=O)NCc3c(OC)cc(C)[nH]c3=O)c3ccccc32)CC1`, the Potency entry in assay [1] and in assay [2] was “inactive” in each case.

For the molecule `C[C@@H]1O[C@@H](O[C@H]2[C@H](OC(=O)[C@]34CCC(C)(C)C[C@H]3C3=CCC5[C@@]6(C)CC[C@H](O[C@@H]7O[C@H](CO[C@@H]8OC[C@H](O)[C@H](O)[C@H]8O)[C@@H](O)[C@H](O)[C@H]7O)C(C)(C)C6CC[C@@]5(C)[C@]3(C)C[C@H]4O)OC[C@@H](O)[C@@H]2O)[C@H](O)[C@H](O)[C@H]1O[C@@H]1OC[C@H](O)[C@H](O[C@@H]2OC[C@@H](O)[C@H](O)[C@H]2O)[C@H]1O` (stereo not given in full), the values for the activity change, negative = inhibition in assay [1] and in assay [2] were -11.8% [at 19.1 µM] and -14.5% [at 10.7 µM], respectively.

On to `CC(C)c1nc(N(C)S(C)(=O)=O)nc(-c2ccc(F)cc2)c1/C=C/[C@@H](O)C[C@@H](O)CC(=O)O`, for which the Potency entry in assay [1] and in assay [2] was “inactive” throughout.

Consider `COC1=Cc2c(nc3n(c2=O)C(C)C(=O)NC3(O)C(C)C)OC=C1` (stereo not given), for which the Potency entry in assay [1] and in assay [2] was “inactive” throughout.

Regarding `Cc1cc(C)cc(NC(=O)Cc2ccc(OC(C)(C)C(=O)O)cc2)c1`, the Potency entry in assay [1] and in assay [2] was “inactive” each time.

With `OCC1OC(Oc2cc(O)c3c(c2)OC(c2ccc(O)cc2)C(O)C3)C(O)C1O` (stereo not given), the Potency entry in assay [1] and in assay [2] was “inactive” each time.

For the molecule `CCOC(=O)N1CCC(NCCNC(=O)c2ccccc2C)CC1`, the Potency entry in assay [1] and in assay [2] was “inactive” each time.

In the case of `C=C1CC/C=C(/CO)C(=O)C[C@@H]2[C@@H]1CC2(C)C`, the Potency entry in assay [1] and in assay [2] was “inactive” each time.

As for `CCCCCCc1cccc(NC(=O)[C@H](N)CCP(=O)(O)O)c1`, the Potency entry in assay [1] and in assay [2] was “inactive” each time.

Take `C[C@H]1CN(C[C@H](Cc2ccccc2)C(=O)NCC(=O)O)CC[C@@]1(C)c1cccc(O)c1`: the Potency entry in assay [1] and in assay [2] was “inactive” in each case.

Regarding `CCOC(=O)Nc1nc2ccccc2[nH]1`, the Potency result in assay [1] and in assay [2] was “inactive” in each case.

With `O=C(OCC12OC1C=CC(OC(=O)c1ccccc1)C2O)c1ccccc1` (stereo not given), the Potency result in assay [1] and in assay [2] was “inactive” in each case.

For the molecule `CC1(C)NC2N(C1=O)c1ccccc1C2(O)CC(C(=O)O)n1cnc2ccccc2c1=O` (stereo not given), the Potency entry in assay [1] and in assay [2] was “inactive” each time.

With `CC1=CC[C@]2(C(=O)O[C@@H]3O[C@H](CO[C@@H]4O[C@H](CO)[C@@H](O[C@@H]5O[C@@H](C)[C@H](O)[C@@H](O)[C@H]5O)[C@H](O)[C@H]4O)[C@@H](O)[C@H](O)[C@H]3O)CC[C@]3(C)C(CCC4[C@@]5(C)C[C@@H](O)[C@H](O)[C@@](C)(CO)C5CC[C@]43C)C2C1C` (stereo not given in full), the Potency result in assay [1] and in assay [2] was “inactive” throughout.

As to `CC(=O)NC(CCC(=O)O)C(=O)NCCc1ccc(O)cc1` (stereo not given), the Potency entry in assay [1] and in assay [2] was “inactive” each time.

Consider `CC(=O)c1c(C)cc(O[C@@H]2O[C@H](CO)[C@@H](O)[C@H](O)[C@H]2O)cc1O`, for which the Potency result in assay [1] and in assay [2] was “inactive” throughout.

On to `COC(=O)C1=COC(O[C@@H]2O[C@H](CO)[C@@H](O)[C@H](O)[C@H]2O)/C(=C\COC(=O)c2ccc(OC3OC(CO)C(O)C(O)C3O)c(OC)c2)C1CC(=O)OCCc1ccc(O)cc1` (stereo not given in full), for which the Potency entry in assay [1] and in assay [2] was “inactive” each time.

`N#Cc1ccnc(N2C(=O)CC[C@H]2C(=O)N(c2cncc(F)c2)[C@H](C(=O)NC2CC(F)(F)C2)c2ccccc2Cl)c1`: the Potency entry in assay [1] and in assay [2] was “inactive” each time.

For the origin of these results see PubChem BioAssay (NCATS).
